Results from PubChem BioAssay AID504634 (The Scripps Research Institute Molecular Screening Center, 2011).
In all, about 340,000 compounds went through this assay and about 280 (0.082%) were called active. Shown is part of a subset that was picked to be rich in actives. Values without a mark were called inactive. Rule as the data show it: active = inhibition mostly above about 23% (no sharp cut-off); inactive = mostly below about 18%.

Molecular target: 5-hydroxytryptamine receptor 5A (Homo sapiens) (UniProt P47898)
Assay: HTR5A inverse agonists in luminescence cell assay, primary screen, counter-screen for OPRM1-OPRD1 heterodimer inverse agonist project, full-deck HTS (AID 504634);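 also: 0% = cells with DMSO and 100% = no-cell wells with DMSO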
Details: HTR5A cell line, inverse agonism, at 9.3 µM, stronger effect = higher value

Sequence of 5-hydroxytryptamine receptor 5A (Homo sapiens) (P47898 whole entry, looked up): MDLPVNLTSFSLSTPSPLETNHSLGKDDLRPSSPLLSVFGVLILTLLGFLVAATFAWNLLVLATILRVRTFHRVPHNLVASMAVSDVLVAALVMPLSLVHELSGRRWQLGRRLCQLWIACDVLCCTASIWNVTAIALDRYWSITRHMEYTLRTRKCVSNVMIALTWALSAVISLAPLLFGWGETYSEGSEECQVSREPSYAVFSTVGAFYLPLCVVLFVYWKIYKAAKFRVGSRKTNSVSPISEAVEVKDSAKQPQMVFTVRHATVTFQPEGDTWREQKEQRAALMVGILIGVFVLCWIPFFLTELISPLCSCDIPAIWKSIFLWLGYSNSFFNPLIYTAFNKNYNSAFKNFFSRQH

Row | SMILES | inhibition
1 | CCCCN1CC(COc2ccccc2)Oc2cccc(F)c2S1(=O)=O (configuration not stated) | -4.35%
2 | O=C(NCc1ccc(F)cc1)C1CCC(CNc2c(N3CCOCC3)c(=O)c2=O)CC1 (configuration not stated) | 4.62%
3 | O=S(=O)(NC1CCCCC1N1CCC(O)CC1)c1ccc(Cl)cc1 (configuration not stated) | -6.29%
4 | COc1ccc(N/N=C2/CCCCC2=O)cc1 | -17.4%
5 | CCN(c1ccccc1)S(=O)(=O)c1ccc2[nH]c(=O)[nH]c2c1 | 4.19%
6 | CC1(c2nnc(Cc3ccccc3)o2)CC(c2ccccc2F)=NO1 (configuration not stated) | -30.2%
7 | Nc1nonc1-n1nnc(C(=O)N/N=C/c2cc(Br)ccc2O)c1CSC1=NCCS1 | -4.39%
8 | O=C(COc1ccccc1F)NNC(=O)c1ccc(N2CCCCC2)c([N+](=O)[O-])c1 | 7.26%
9 | CCOc1ccc(C(=O)NC(=S)Nc2ccc(N3CCOCC3)c(Cl)c2)cc1[N+](=O)[O-] | 30.9%
10 | CCOC(=O)c1c(C)[nH]c(C)c1S(=O)(=O)NCCCc1ccco1 | 16.2%
11 | CCCCCCCCc1c(O)nc(-n2[nH]c(C)c(CCO)c2=O)[nH]c1=O | 23.4% (active)
12 | CC(C)CCNC(=O)CCNS(=O)(=O)c1ccc(Cl)cc1 | -7.35%
13 | CCNS(=O)(=O)c1ccc(CCC(=O)N2CCN(c3ccc(OC)cc3)CC2)cc1 | 8.47%
14 | O=C(CSc1nnc2ccc(-c3ccncc3)nn12)N1CCCCC1 | -11.3%
15 | O=C1CC(C(=O)O)NC(=S)N1 (configuration not stated) | -5.32%
16 | COc1cc(C(=O)NNC(=O)CN2C(=O)NC3(CCCC3)C2=O)cc(OC)c1OC | 5.64%
17 | COc1ccc(CN2CCCC(C(=O)N3CCCCC3)C2)cc1 (configuration not stated) | -7.55%
18 | O=C(CC1C(=O)NCCN1Cc1ccc(-c2ccccc2)cc1)NCc1ccncc1 (configuration not stated) | -12.3%
19 | CCn1cc(C(=O)NCCCN2CCCCCC2)c(=O)c2cc(S(=O)(=O)N3CCc4ccccc4C3)ccc21 | -11%
20 | Cc1nc(N)c(Br)c(C)c1Br | -6.08%
21 | COC(=O)c1ccc(NC(=S)NN2CCOCC2)cc1 | 13.4%
22 | OCCN1CCN(CCO)C1=S | 12.7%
23 | COc1ccc2[nH]c3c(c2c1)CCN1C(=O)C(CC(=O)NCCc2ccccn2)C[C@H](C(=O)N2CCOCC2)[C@@]31C (some centres not stated) | 2.62%

Row | SMILES | inhibition
24 | CCOc1ncccc1C(=O)N(CC)CC(=O)Nc1ccc(NC(C)=O)cc1 | -12.8%
25 | CCCCCCCC1(C)NC(=O)N(CC(=O)Nc2cc(C)on2)C1=O (configuration not stated) | -14.9%
26 | CC(=O)c1ccc(N2CCN(C(=O)c3ccc(Cl)c(S(=O)(=O)NC4CC4)c3)CC2)c(F)c1 | -4.11%
27 | CC/C(=C\c1ccc(Cl)cc1)c1ccncc1 | -7.07%
28 | Cc1c(CCC(=O)N[C@@H](CC(C)C)C(=O)O)c(=O)oc2c(C)c3oc4c(c3cc12)CCCC4 | 3.6%
29 | CN(CCO)S(=O)(=O)c1ccc2c(c1)C(=O)c1cc(S(=O)(=O)N(C)CCO)ccc1-2 | -0.05%
30 | Cc1nn(CCCC(=O)NCc2ccccc2Cl)c(=O)c2nccn12 | -28.5%
31 | COC(=O)N1CN(C(=O)OC)CN(C(=O)OC)C1 | -11.4%
32 | CCNc1nc(NCC)nc(N(C)n2cnnc2)n1 | 13%
33 | Cc1noc(C)c1-c1nc(CSc2ccc(Cl)cc2)no1 | -15%
34 | CN(C(=O)CSc1nnc(Nc2ccccc2)s1)C1CCS(=O)(=O)C1 (configuration not stated) | 16.5%
35 | C=C1CCN([C@@H](Cc2ccccc2)C(=O)N2CCOCC2)S(=O)(=O)c2ccccc21 | -14.5%
36 | Nc1scc(-c2ccncc2)c1Cl | 4.78%
37 | CCOc1ccc(CCNC(=O)CN2C(=O)NC3(CCc4ccccc43)C2=O)cc1OCC (configuration not stated) | 16.7%
38 | COc1cccc(NC(=O)COC(=O)CCOc2ccccc2OC)c1 | -27.4%
39 | COc1cc(CCC(=O)Nc2ccncc2Cl)cc(OC)c1OC | 6.7%
40 | COC(=O)C1CCCCN1C(=O)c1ccc(OC2CCN(C(C)=O)CC2)c(OC)c1 (configuration not stated) | -12.2%
41 | NS(=O)(=O)c1ccc(CCNC(=O)c2nc(CS(=O)(=O)c3ccc(Cl)cc3)no2)cc1 | -12.4%
42 | COc1ccc(N2C(=O)C(CC(=O)Nc3ccc(F)cc3)N(CCc3cccs3)C2=O)cc1 (configuration not stated) | 6.13%
43 | Cc1nnc(SCC(=O)N(C(C)C)C(C)C)nc1C | 7.98%
44 | CSc1cccc(NC(=O)C2CCCN2S(=O)(=O)c2ccc3c(c2)CCC(=O)N3)c1 (configuration not stated) | -6.95%
45 | CCn1c(=O)n(CC)c2cc(N3CCCC3)c(NC(=O)c3ccccc3Br)cc21 | 10.1%
46 | CN(CCc1ccccc1)C(=O)c1cccc(NC(=O)Cc2ccc([N+](=O)[O-])cc2)c1 | -40.2%

Row | SMILES | inhibition
47 | Cc1cc(-c2nc(C)c(-c3nnc(SCC(=O)Nc4ccccc4)n3C)s2)no1 | 0.1%
48 | CC[C@H](C)[C@@H](C(=O)N1CCNCC1)n1cc([C@@H](N)Cc2ccc(O)cc2)nn1 | -7.48%
49 | COc1ccc2c(c1)CCC/C2=N\OC(=O)c1ccccc1F | 0.11%
50 | CCC(C(=O)OC)n1cnc2scc(-c3ccc(C)cc3)c2c1=O (configuration not stated) | 18%
51 | CC(=O)CCS(=O)(=O)c1ccc(C)c(C)c1 | 6.1%
52 | O=C(NNc1cc(Cl)cc(Cl)c1)c1c(F)cccc1Cl | 5.05%
53 | Cc1ccc(NC(=O)CSc2nc(=O)n(CCN(C)C)c3c2CCCC3)c(C)c1 | 8.38%
54 | COc1ccc(C#Cc2c(-c3ccc(OC)cc3)oc3ccc(-c4ccc5c(c4)OCO5)cc23)cc1 | 5.51%
55 | CCCCc1c(O)nc2n(c1=O)CCS2 | -25.6%
56 | Cc1ccc(C(=O)OCC(=O)N2CC(C)CC(C)C2)cc1S(=O)(=O)N1CCCCC1 (configuration not stated) | 11%
57 | Cc1c(-c2ccccc2)cn2c1-c1ccc(C)n1CC2 | -5.32%
58 | CN(C)c1ccc(/C=C/C(=O)c2ccc(O)cc2)cc1[N+](=O)[O-] | 5.01%
59 | CCOc1ccc(NC(=O)CC(Cc2ccc(Cl)cc2)C(=O)O)cc1 (configuration not stated) | 11.4%
60 | COCCn1c(SCC(=O)Nc2ccc3c(c2)CCC3)nc2ccccc2c1=O | 4.39%
61 | Cc1cc(C)n(-c2ccc(Cl)c(C(=O)O)n2)n1 | 39.8% (active)
62 | CCNC(=S)N1CCN(S(=O)(=O)c2ccc(Cl)s2)CC1 | 2.35%
63 | O=C(/C=C/c1ccc(Cl)c([N+](=O)[O-])c1)c1ccc(O)cc1 | 25.2% (active)
64 | O=C1C(Cc2ccc(O)cc2)NC(=S)N1Cc1ccccc1 (configuration not stated) | -7.4%
65 | CCCCNC(=O)C1CCC(=O)N1CCc1ccccc1 (configuration not stated) | 4.38%
66 | COCCCNS(=O)(=O)c1cccc(S(=O)(=O)c2cccc(S(=O)(=O)NCCCOC)c2)c1 | -5.56%
67 | Cc1[nH]c2ccccc2c1C(=O)COC(=O)c1c(-c2ccccc2)noc1C | -12.9%
68 | CCOc1ccc(S(=O)(=O)Nc2cccc(C(=O)NCC3(N4CCCCC4)CCCCC3)c2)cc1 | -7.44%
69 | COc1ccccc1CN(C)C(=O)C1(c2ccc(Cl)cc2)CC1 | 21.3%

Row | SMILES | inhibition
70 | C=CCN1C=C(C(=O)c2ccccc2)C(=O)CC1 | 6.15%
71 | O=C(Cc1ccccn1)c1ccc(O)cc1O | 12.8%
72 | C=CCNC(=O)C1CC=CCC1C(=O)O (configuration not stated) | 19.4%
73 | CCOC(=O)C1CCN(C(=O)Nc2cccc(OC)c2)CC1 | 17.6%
74 | Cc1cc(-c2ccc(S(=O)(=O)N3CCN(c4cccc(C(F)(F)F)c4)CC3)s2)on1 | -11.3%
75 | CS(=O)(=O)N(CC(=O)Nc1ccc(F)cc1F)c1cccc([N+](=O)[O-])c1 | 14.4%
76 | COc1ccc(-c2nnc(SCC(=O)NC3CCCCC3)o2)cc1OC | 0.53%
77 | CC(=O)N(O)CCCCCNC(=O)CCC(=O)N(O)CCCCCNC(=O)CCC(=O)N(O)CCCCCNC(=O)CCC(=O)O | 2.24%
78 | O=C(O)c1ccccc1NC(=S)NC(NC(=O)c1ccccc1[N+](=O)[O-])C(Cl)(Cl)Cl (configuration not stated) | -0.92%
79 | CCc1nccn1CCC(=O)N1CCCC(N2CCN(c3ccccc3F)CC2)C1 (configuration not stated) | 5.46%
80 | CSCCC(NC(=O)COc1ccccc1)C(=O)OCC(=O)c1cc2ccccc2o1 (configuration not stated) | 33.3% (active)
81 | CC1(C)CC(=O)C(C2c3ccccc3S(=O)(=O)c3ccccc32)C(=O)C1 | -6.15%
82 | COc1ccc(-c2nnc(SC(C)C(=O)NC3CC3)o2)cc1 (configuration not stated) | 24.2% (active)
83 | Cn1c(N)c(C(=O)COC(=O)c2cnc(Cl)c(Cl)c2)c(=O)n(C)c1=O | 13.4%
84 | COc1ccc2oc(C(=O)N(CC(C)C)C3CCS(=O)(=O)C3)c(C)c2c1 (configuration not stated) | 5.04%
85 | NS(=O)(=O)c1ccc(CCNC(=O)c2ccc(Cl)c(S(=O)(=O)N3CCCCCC3)c2)cc1 | -7.96%
86 | Cc1cccc(C(=O)OC(C)CN2CCCC2)c1 (configuration not stated) | -16.4%
87 | COC(=O)c1ccc(Sc2ccc(F)cc2)c(N)c1 | -3.93%
88 | CC(C)(C)c1ccc(S(=O)(=O)N2CCN(C(=O)c3ccc4c(c3)C(=O)N(Cc3ccncc3)C4=O)CC2)cc1 | 5.4%
89 | CCCCN(C(=O)c1cccc(N2C(=O)c3ccccc3C2=O)c1)c1c(N)n(CCCC)c(=O)[nH]c1=O | -1.54%
90 | COc1ccc(S(=O)(=O)N2CCSCC2)cc1 | 16.4%
91 | O=C(Nc1ccc(Br)c2cccnc12)c1ccc(Cn2cc([N+](=O)[O-])cn2)o1 | -5.7%
92 | CC(NC(=O)c1cccc2ccccc12)c1ccc2c(c1)CCCC2 (configuration not stated) | -1.12%
